Measurements taken from ChEMBL document CHEMBL1201862, “PubChem BioAssay data set” (2004).
Hit rate of the full screen: of about 54,000 sequences, about 4,600 (8.5%) were called active. No stated cut-off is given here; in the data, active = GI50 up to about 1.1 µM and inactive = higher. The entries come from a sample that favours actives as a whole. Measured potencies and affinities stand elsewhere.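 Step 1: Grow cells in 96-well plates. Step 2: Expose to compound for 48 hours at 5 concentrations. Step 3: Interpolate endpoints linearly; if unreached, use highest concentration. Here, GI50 denotes the concentration required for 50% inhibition of growth.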

What follows are substances tested on LOX IMVI (assay: NCI tumour cell line growth inhibition, 48 h).
Substance CISPLATIN, CHEMBL11359 has a GI50 of 1.41 µM.
With “[Bis(aminomethyl)dimethylsilane]tetrachloroplatinum(IV), CHEMBL2146190” the GI50 was 7.48 µM.
In the case of “cis-Bis[[(trimethylsilyl)methyl]amino]tetrachloroplatinum(IV), CHEMBL2146191”, the GI50 is reported as 5.48 µM.
“[Bis(aminomethyl)ethylmethylsilane]tetrachloroplatinum(IV), CHEMBL2146192” showed a GI50 of 7.41 µM.
Substance “[Bis(aminomethyl)tetramethylenesilane]tetrachloropaltinum(IV), CHEMBL2146189” has a GI50 of 3.26 µM.
In the case of “[Bis(aminomethyl)dimethylsilane]dichloroplatinum (II), CHEMBL2146201”, the GI50 is reported as 38.6 µM.
“[Bis(aminomethyl)pentamethylenesilane]tetrachloropaltinum(IV), CHEMBL2146204” was tested, and the GI50 was 0.74 µM.
In the case of “[Bis(aminomethyl)tetramethylenesilane]dichloropaltinum(II), CHEMBL2146205”, the GI50 is reported as 22.3 µM.
For “[Bis(aminomethyl)pentamethylenesilane]dichloropaltinum(II), CHEMBL2146202”, the GI50 was 0.889 µM.
“mu-(1,7-nanodiamine-N,N')bis-(cis-aminedichloroplatimum (II)), CHEMBL2146215” showed a GI50 of 12.6 µM.
